Assay results: PubChem BioAssay (Tox21)
Results filed as inconclusive are left out. A number with no mark means an inactive call. Active and inactive are the calls of the source. Calls follow the shape of the dose curve; as a rule, active = well fitted inhibition curve with a large enough effect in the signal ratio in the repeat runs (not every such curve was filed as active); inconclusive = weak or mixed curves, or effect the other way; inactive = no such curve, though single readings can be large or run the other way; the % refers to the signal ratio.
% is scaled to controls: 0 for no effect and ±100 for the full control effect; potency is read from the fitted curve at half-maximal effect.

What follows are compounds tested against Androgen receptor (Homo sapiens) (UniProt P10275) (assay: qHTS assay to identify small molecule antagonists of the androgen receptor (AR) signaling pathway (AID 743035)). Conditions: HEK293 AR-UAS-bla, R1881-stimulated, beta-lactamase FRET, 16 h; series mostly up to 58.5 µM; activity change, negative = inhibition: at the top concentration.
Sequence of Androgen receptor (Homo sapiens) (P10275 whole entry, looked up): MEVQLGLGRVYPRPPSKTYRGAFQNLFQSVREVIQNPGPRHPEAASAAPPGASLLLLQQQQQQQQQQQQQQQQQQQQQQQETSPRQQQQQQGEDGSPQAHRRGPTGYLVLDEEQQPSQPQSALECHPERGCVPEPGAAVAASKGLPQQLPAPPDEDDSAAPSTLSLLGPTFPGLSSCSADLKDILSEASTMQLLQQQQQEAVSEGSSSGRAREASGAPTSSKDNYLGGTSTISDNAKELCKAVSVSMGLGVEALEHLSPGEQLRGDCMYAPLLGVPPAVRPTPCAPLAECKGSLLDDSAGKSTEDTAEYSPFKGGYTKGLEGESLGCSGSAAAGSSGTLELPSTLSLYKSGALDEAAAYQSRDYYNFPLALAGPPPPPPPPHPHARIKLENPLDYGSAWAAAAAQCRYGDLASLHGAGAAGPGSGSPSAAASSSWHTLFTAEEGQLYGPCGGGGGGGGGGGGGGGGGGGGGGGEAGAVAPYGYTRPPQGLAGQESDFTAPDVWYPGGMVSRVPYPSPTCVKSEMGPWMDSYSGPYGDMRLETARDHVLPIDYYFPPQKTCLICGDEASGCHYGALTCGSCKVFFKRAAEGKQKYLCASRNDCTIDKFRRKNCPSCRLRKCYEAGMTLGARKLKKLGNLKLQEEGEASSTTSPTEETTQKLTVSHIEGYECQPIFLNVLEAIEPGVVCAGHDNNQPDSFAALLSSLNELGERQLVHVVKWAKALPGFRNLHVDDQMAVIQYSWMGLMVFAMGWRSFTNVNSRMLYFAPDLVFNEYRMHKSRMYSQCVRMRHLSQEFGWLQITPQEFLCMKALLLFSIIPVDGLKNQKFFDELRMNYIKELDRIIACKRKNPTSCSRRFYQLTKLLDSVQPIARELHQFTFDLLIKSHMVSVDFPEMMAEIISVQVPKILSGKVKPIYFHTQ
Description: National Center for Advancing Translational Sciences [NCATS]
NIH Chemical Genomics Center [NCGC]
U.S. Environmental Protection Agency [EPA]
National Institutes of Environmental Health Sciences [NIEHS]
National Toxicology Program [NTP]
U.S. Food and Drug Administration [FDA]
Androgen receptor (AR), a nuclear hormone receptor, plays a critical role in AR-dependent prostate cancer and other androgen related diseases. Endocrine disrupting chemicals (EDCs) and their interactions with steroid hormone receptors like AR may cause disruption of normal endocrine function as well as interfere with metabolic homeostasis, reproduction, developmental and behavioral functions. To identify the compounds that inhibit AR signaling, GeneBLAzer AR-UAS-bla-GripTite cell line (Invitrogen, Carlsbad, CA, USA) containing a beta-lactamase reporter gene under control of an Upstream Activator Sequence (UAS) stably integrated into HEK293 cells was used to screen the Tox21 10K compound library.
Tox21 Assay Protocol Summary:
AR-bla cells were dispensed at 2,000 cells/5 uL of assay medium per well into black wall/clear-bottom 1536-well plates using a Multidrop Combi (ThermoFisher Scientific, Waltham, MA) dispenser. After the assay plates were incubated at a 37C and 5% CO2 for 4 hr, 23 nL of compounds dissolved in DMSO, positive controls or DMSO only was transferred to the assay plate by a Pintool station (Kalypsys, San Diego, CA), followed by addition of 1 uL of agonist (R1881) in culture medium using a Bioraptr Flying Reagent Dispenser (FRD) workstation (Beckman Coulter, Indianapolis, IN, USA). The plates were incubated at a 37C and 5% CO2 for 16 h. After 1 uL of LiveBLAzerTM B/G FRET substrate was added using a Bioraptr FRD, the plates were incubated at room temperature for 2 h and fluorescence intensity was measured by an Envision plate reader (PerkinElmer, Shelton, CT).
In the case of `BrC(Br)C(Br)Br`, the “activity change, negative = inhibition” value is reported as 1.09%.
`O=C1CC[C@@H](C(=O)O)N1` was tested, and the “activity change, negative = inhibition” value was 1.75%.
For `O=C(C(=O)c1ccco1)c1ccco1`, the “activity change, negative = inhibition” value was -0.955% [at 78.9 µM].
In the case of `C1=CCC2CC=CC2C1` (stereo not drawn), the “activity change, negative = inhibition” value is reported as 11.8%.
In the case of `CCOC(=O)c1ccc(NC(=O)CN2CCCCC2)cc1`, the “activity change, negative = inhibition” value is reported as -8.71%.
In the case of `CCC(C)(C)C(=O)O`, the “activity change, negative = inhibition” value is reported as 0.991%.
`CCc1ccc(C)cc1` was tested, and the “activity change, negative = inhibition” value was 4.93%.
With `COC(=O)CC(C(C)=O)C(=O)OC` (stereo not drawn) the “activity change, negative = inhibition” value was -1.02%.
`O=C(Oc1ccccc1)c1ccc2ccccc2c1O` was tested, and the “activity change, negative = inhibition” value was -5.96%.
`CN1C(CSCC(F)(F)F)Nc2cc(Cl)c(S(N)(=O)=O)cc2S1(=O)=O` (stereo not drawn) was tested, and the “activity change, negative = inhibition” value was -4.95%.
For `CC1CCC(C(C)CS)CC1S` (stereo not drawn), the “activity change, negative = inhibition” value was 4%.
In the case of `CCCCCCCCCCCCCOS(=O)(=O)O`, the “activity change, negative = inhibition” value is reported as -3.81%.
With `CCCCCCCC(=O)OCCCCCC` the “activity change, negative = inhibition” value was 0.981%.
In the case of `C=Cc1ccc(OC(C)=O)cc1`, the “activity change, negative = inhibition” value is reported as 12.9%.
For `CCN(CC)c1ccc(C(=C2C=CC(=[N+](CC)CC)C=C2)c2ccc(S(=O)(=O)O)cc2S(=O)(=O)[O-])cc1`, the “activity change, negative = inhibition” value was -7.58%.
With `Cc1cn([C@H]2C[C@H](F)[C@@H](CO)O2)c(=O)[nH]c1=O` the “activity change, negative = inhibition” value was -25.9%.
For `Nc1ccc(F)cc1`, the “activity change, negative = inhibition” value was -29% [at 78.9 µM].
In the case of `O=C(O)CCC(=O)c1ccc(-c2ccccc2)cc1`, the “activity change, negative = inhibition” value is reported as -7.64% [at 27 µM].
In the case of `Nc1c(Cl)cc(Cl)cc1[N+](=O)[O-]`, the “activity change, negative = inhibition” value is reported as -18.2%.
In the case of `CCC(CO)(CO)CO`, the “activity change, negative = inhibition” value is reported as -0.517% [at 78.9 µM].
In the case of `COC(=O)C1=C(C)NC(C)=C(C(=O)OC(C)(C)CN(C)CCC(c2ccccc2)c2ccccc2)C1c1cccc([N+](=O)[O-])c1` (stereo not drawn), the Potency is reported as 23.9 µM (active).
`CCCCCCCCCCCCCC(=O)OCC(O)CO` (stereo not drawn) was tested, and the “activity change, negative = inhibition” value was 2.68%.
With `CC1CCCC(=O)C1=O` (stereo not drawn) the “activity change, negative = inhibition” value was 2.66%.
